Screen size: about 360,000 compounds; about 7,500 (2.1%) were called active. Where a call stands in place of a potency, no number is given. Another 8% or so got no clear call; they are omitted. Calls come from the whole dose curve; as a rule, active = well fitted cell-killing curve with a large enough effect; inconclusive = small, poorly fitted or top-dose-only effect, or effect the other way, or another doubt; inactive = no such curve, though single readings can be large or run the other way. The full list was thinned out, with actives kept by preference.
Potency is the fitted concentration of half-maximal effect.

The assay is described as follows: qHTS for induction of synthetic lethality in tumor cells producing 2HG: qHTS for the HT-1080-IDH1KD cell line. As to conditions: HT-1080 IDH1 knockdown viability, ATP luminescence, 48 h; series mostly up to 46.1 µM. An excerpt: Unbiased genomic sequencing for 22 glioma genomes found recurrent mutation of IDH1 on chromosome 2q33, a gene encoding the cytosolic isoform of IIDH1 associated with the tri-carboxylic acid cycle (TCA) that catalyzes the oxidative decarboxylation of isocitrate, yielding alpha-ketoglutarate and CO2 via NADP+ to NADPH conversion. Subsequent studies confirmed the recurrent IDH mutations in up to 70% of secondary gliomas and in 10% of AML cases. In addition, the somatic mutation of cancer-associated IDH1 is a point mutation resulting in various amino-acid substituents at Arginine132 (IDH1 R132), a key residue found in the enzyme's active site that when mutated, results in the loss-of-function in metabolizing isocitrate but confers a gain-of-function to produce the oncometabolite 2-hydroxyglutarate (2HG). This in effect defines IDH1 as an oncogene and provides an extraordinary opportunity to discover chemical probes against mutant IDH1 that may translate into much needed new therapies for glioma and AML patients.
This assay aims to perform a synthetic-lethal screen for chemical probes specific for 2HG-producing tumor cells using matched paired cell lines (1) HT-1080-NT fibrosarcoma cell line that overproduces 2HG and (2) HT-1080-IDH1KD cell line which has IDH1 expression knocked-down. Desirable compounds are toxic to the NT fibrosarcoma cell line but not to the IDH1KD cell line. The data in this AID corresponds to the results of the qHTS against the HT-1080 IDH1KD cell line.
[1] Dang L, Jin S, Su SM. IDH mutations in glioma and acute myeloid leukemia. Trends of Mol Med. 2010; 16(9): 387-97.
[2] Dang L et al. Cancer-associated IDH1 mutations produce 2-hydroxyglutarate. Nature. 2010; 465(7300):966.
Molecular Libraries Probe Production Centers Network [MLPCN]
NIH Chemical Genomics Center [NCGC]
Assay Submitter (PI): Lenny Dang Ph.D., Agios Pharmaceuticals
Suspensions of trypsinized HT-1080-IDH1KD cells were dispensed into white, tissue culture-treated, solid 1536-well plates at 5uL/well (750 cells/well final concentration) in RPMI medium supplemented with 5% FBS. Plates were incubated at 37 degrees C for 2 hours, after which 23 nL of compounds or DMSO were delivered to each well using a pin tool. Plates were then incubated at 37 degrees C for an additional 48 hours. CellTiter-Glo viability reagent (Promega) was dispensed into wells (2.5uL/well) and incubated at room temperature for 10 minutes. The plates were measured on a PerkinElmer ViewLux plate reader for luminescent signal (clear filter, 1 sec exp.). DMSO-treated control wells and media-only (no cells) control wells were used to normalize %Activity of identified toxic compounds; DMSO-treated wells corresponded to 0%Activity (100% viability), while media-only controls were used to normalize 100%Activity (0% viability). To minimize variability between cell lines, both HT-1080-NT and HT-1080-IDH1KD lines were dispensed and treated with identical compound series in single batches.
Concentration-response curves were fitted to the signals arising from the resulting luminescence. The concentration-effect curves were then classified based on curve quality (r2), response magnitude and degree of measured activity, and compounds were subsequently categorized based on their curve class.
A general note: In qHTS, concentration-response curves come from the screen itself.
Regarding `N#CC1(Nc2ccc3c4c(cccc24)CC3)CCCCC1`, the Potency result is “inactive”.
Then `CCOC(=O)c1cc(-c2sc(NC(=O)c3ccccc3)nc2C)n(CCO)n1`, with “inactive”; and `Cc1ccc(C(=O)NC(C)C(c2cccs2)N2CCOCC2)cc1C` (stereo not given), with “inactive”.
Then `COc1ccc(NC(=O)C(=O)NCC(=O)Nc2cccc(C(F)(F)F)c2)cc1`, with “inactive”; and `C[C@H]1CN([C@@H](C)CO)C(=O)CCCn2cc(nn2)CO[C@@H]1CN(C)S(=O)(=O)c1cccc(C#N)c1`, with “inactive”.
Then `CC(C)c1cc(Cn2c3ccccc3c(=O)n2C(C)Cn2cc(C3CC3)nn2)on1` (stereo not given), with “inactive”; and `Cc1nc2c(OCc3ccc(Cl)cc3)cccn2c1N(C)Cc1cccs1`, with 16.4 µM (active); and `CC(C)(C)C(=O)c1c(N)[nH]c(C(=O)c2ccccc2)c1-c1ccc(F)cc1`, with “inactive”.
Take `O=C(NC1=CC(=O)c2ccccc2C1=O)c1ccccc1`: the Potency was 7.31 µM (active).
Turning to `CC1(C(=O)NS(=O)(=O)c2ccc(C#N)cc2)CCN1C(=O)c1ccc(C2CCCCC2)cc1` (stereo not given), the Potency entry is “inactive”.
To `CC1=CC(C)(C)NC(=S)N1c1ccccc1` belongs 11.2 µM (active).
On to `COc1ccc(C(C[N+](=O)[O-])n2nc(C)cc2C)cc1` (stereo not given), for which the Potency was 14.6 µM (active).
With `COc1ccc(C2=Nc3ccccc3NC(=O)C2N(C(=O)c2cc3ccccc3[nH]2)c2ccccc2)cc1` (stereo not given), the Potency entry is “inactive”.
Then `COc1cc(CCN=Cc2ccccc2O)c([N+](=O)[O-])cc1OC`, with “inactive”; and `C[C@H]1CN([C@@H](C)CO)C(=O)CCCn2nncc2CO[C@@H]1CN(C)Cc1ccc(Oc2ccccc2)cc1`, with “inactive”.
To `COc1ccc(-c2[nH]ncc2CN(C)Cc2c(C)n[nH]c2C)c(OC)c1` belongs “inactive”; to `CC(C)(C)C1CCC(=O)N2CCC[C@]2(c2ccccc2)C1` (stereo not given in full), “inactive”; to `O=C(C[C@H]1CC[C@H]2[C@@H](COC[C@H](O)CN2C(=O)c2ccccn2)O1)N1CCN(c2ccccc2)CC1`, “inactive”.
For the compound `CC1=C(C(=O)N2CCOCC2)CC(CC(=O)NCc2ccco2)C(=O)N1Cc1ccc(F)cc1` (stereo not given), the Potency result is “inactive”.
To `C[C@H](CO)N1C[C@H](C)[C@@H](CN(C)C(=O)c2cnccn2)Oc2ncc(Br)cc2C1=O` belongs “inactive”.
Take `CC1CC(C)CN(CCOc2cccc3ccccc23)C1` (stereo not given): the Potency result is “inactive”.
Turning to `CC(C)CCNC(=O)c1[nH]c(C(F)(F)F)nc1-c1ccccc1`, the Potency result is “inactive”.
Then `CC1(C(=O)NCc2ccc3c(c2)OCO3)CCN1CCc1ccccc1` (stereo not given), with “inactive”.
Then `CCCCCn1nnnc1-c1nc2cc3ccccc3cc2[nH]c1=O`, with 7.31 µM (active); and `COc1cc(CNc2ncnc3c2ncn3[C@H]2CN(Cc3cccs3)C[C@@H](CO)O2)cc(OC)c1OC`, with “inactive”.
`COC(=O)c1ccc(NCc2cc(O)ccc2O)cc1`: the Potency is 20.6 µM (active).
To `Cc1ccc([C@H]2C[C@H](O)[C@@H](n3cc(COC(=O)c4ccccc4)nn3)CN2C(=O)C2CCCCC2)cc1` belongs “inactive”.
For the compound `O=C(COC(=O)CCc1c[nH]c(=O)[nH]1)Nc1ccccc1Cl`, the Potency entry is “inactive”.
Then `COc1cc(C(O)c2nc(-c3cccc(C(=O)O)c3)cs2)ccc1F` (stereo not given), with “inactive”; and `Cc1ccccc1Nc1nc(-c2cccnc2)cs1`, with “inactive”; and `N=C1C(c2nc3ccccc3s2)=C(O)CN1NC(=O)c1ccc([N+](=O)[O-])cc1`, with 20.6 µM (active).
Then `COc1ccc(-c2nnc(NC(=O)CS(=O)(=O)c3ccc(Cl)cc3)o2)c(OC)c1`, with “inactive”; and `Cc1cc(Cl)ccc1-c1nc(NCCN(C)C)nc2ccsc12`, with 23.1 µM (active); and `CCNC(=O)C1(C)CCCN(C(=O)c2ccc3ccccc3n2)C1` (stereo not given), with “inactive”.
Then `CC(C)c1ccc2c(c1)c(SC(C)(C)C)c(CC(C)(C)C(=O)O)n2Cc1ccc(Cl)cc1`, with 18.4 µM (active); and `CN1CCN(c2ccc3c(c2)OC[C@H](Cc2ccccc2)NS3(=O)=O)CC1`, with “inactive”; and `COc1ccc(CCNC(=O)/C(C#N)=C2\N=C(NC(=O)c3cccs3)c3ccccc32)cc1`, with “inactive”.
For the compound `Cc1cccc(S(=O)(=O)N(C)C[C@@H]2OCc3cnnn3CCCC(=O)N([C@H](C)CO)C[C@@H]2C)c1`, the Potency entry was “inactive”.
To `COc1ccccc1-n1nnnc1SCC(=O)NC(=O)Cc1ccccc1` belongs “inactive”; to `COC(=O)c1ccc(COc2ccc(/C=N/NC(=O)C(=O)Nc3ccc(OC)cc3)cc2OC)o1`, “inactive”; to `CC(CN1CCOCC1)OC(=O)c1ccc(Cl)cc1Cl` (stereo not given), “inactive”.
Then `CCN(CC(=O)Nc1ccc(NC(C)=O)cc1)C(=O)C1CC(=O)N(c2ccc3c(c2)OCCO3)C1` (stereo not given), with “inactive”; and `Cc1cc(C)n2c(Nc3c(C)cccc3C)c(CCc3ccccc3)nc2n1`, with “inactive”.
Then `Cc1ccccc1C(=O)Nc1ccc(N2CCCCCC2)cc1`, with 14.6 µM (active); and `O=C(NN=Cc1ccccc1)c1ccccc1`, with “inactive”.
For `O=C(NCCC1CCCCN1S(=O)(=O)c1ccc(F)cc1)C(=O)NC1CC1` (stereo not given), the Potency result is “inactive”.
Then `O=C(CO/N=C/c1ccccc1O)NNC(=O)c1ccccc1Cl`, with “inactive”.
Then `CCNC(=S)Nc1ccc2c(c1)c(=O)n(C)n2Cc1ccc(Cl)cc1`, with “inactive”; and `O=C(CCC(=O)OCc1ccc(Cl)cc1)Nc1ccccc1`, with “inactive”.
As to `Cc1cc(Br)cn2c(Cc3ccccc3C(F)(F)F)c(-c3ccc(Cl)cc3)nc12`, the Potency result was “inactive”.

Source of the values: PubChem BioAssay AID686971 (National Center for Advancing Translational Sciences (NCATS), 2013).
